Most compounds without a hit are left out; they make up all but 5.7% or so of the library.
DRD3 antagonist = blocks the human D3 dopamine receptor; P35462; D3R cells, DiscoveRx beta-arrestin luminescence, antagonist mode; stronger effect = lower value; max response, negative = inhibition, %; actives 2.5% (n = 360,000); AID 652054; in the data active = max response below about -50%; inconclusive = no clear call, values can overlap the other calls
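Cells expressing the human receptor were seeded at 1500 cells/well, incubated overnight at 37 degrees C in 5% CO2, then exposed to library compounds with dopamine controls for 90 minutes at 37 degrees C before luminescent detection.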
ClpP mod = qHTS Assay for Activators of ClpP; Potency, µM (top dose mostly 57.5 µM); purified B. subtilis ClpP, FRET peptide cleavage, 20 min; actives 1.9% (n = 340,000); ATP-dependent Clp protease proteolytic subunit (Bacillus subtilis (strain 168)), P80244; AID 651965, 2013; active = well fitted falling curve with a large enough effect; inconclusive = small, poorly fitted or top-dose-only effect; inactive = no such curve, though single readings can be large or run the other way; also: the source files actives as falling curves though it sought activators and does not explain the sign; nearly all actives have a fitted effect of over 65% in size
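Buffer: 100 mM Tris/HCl pH8, 100 mM KCl, 0.05% low protease BSA, 2.5% glycerol, 0.01% Tween-20. ClpP 10 microg/mL final; 20 min RT; delta FRET normalized to ADEP and DMSO controls.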
GLP-1R agonist = GLP-1 receptor (human) agonism; P43220; HEK293 GLP-1R CRE-luciferase, luminescence, 4-6 h; cells express a hypersensitive GLP-1R form; Potency, µM (titrated, usually from 45.6 µM), most hits filed as activators; actives 0.007% (n = 380,000); AID 624172
GLP1R cytotox = cytotoxicity counter-screen for GLP-1 receptor inverse agonists | HEK293 cAMP-luciferase reporter cells, luminescence, 24 h | Potency, µM (doses to about 38.3 µM), actives largely listed as inhibitors | actives 0.13% (n = 410,000);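 also: loss of luciferase light is scored as toxicity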
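Seeding density was 200 cells/uL; after overnight-length (12 h) culture, 23 nL compounds went on for 24 h at 37 °C. Readout used a luciferase detection reagent, luminescence taken after 12 min at room temperature.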
GLP-1R inv ag = acts as inverse agonist at human GLP-1 receptor. HEK293 GLP-1R CRE-luciferase, luminescence, 24 h; GLP-1R form is constitutively active. Potency, µM (top dose mostly 38.3 µM), actives largely listed as inhibitors. actives 1.6% (n = 410,000); also: nearly all actives have a fitted effect of over 55% in size
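Constitutively active GLP-1R drives a cAMP-responsive luciferase in stably transfected HEK293 cells; test compounds are added after overnight (12 h) attachment and left 24 hr, and signal loss in luminescence marks inhibition.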
D3 ag = agonists of human D3 dopamine receptor | P35462 | D3R DiscoveRx beta-arrestin cells, luminescence, 90 min | max activation, % | actives 0.58% (n = 410,000) | AID 652048; in the data active = max activation above about 30%
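Agonist mode: compounds and dopamine controls were applied to plated cells for 90 min at 37 degrees C after an overnight attachment at 1500 cells/well. Luminescent read-out followed 30 - 60 minutes at room temperature with DiscoveRx detection reagent.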
Of the large screens only hits and unclear results are named; the others gave an inactive call; ! = not active in a repeat. Unless noted, calls follow the shape of the dose curve; as a rule, active = well fitted curve in the direction sought with a large enough effect; inconclusive = small, poorly fitted or top-dose-only effect, or another doubt; inactive = no such curve, though single readings can be large; an effect the other way counts as inactive or inconclusive.

CC(=O)c1ccc(OC2(C)CCN(Cc3ccc(C)cc3)C2)cc1 (stereo not drawn)	DRD3 antagonist -101.9
O=C(CCN1C(=O)c2ccccc2S1(=O)=O)NCc1ccco1	none
CCS/C(N)=N/N=C/c1cc(C)ccc1O	DRD3 antagonist -53, GLP1R cytotox inconclusive, GLP-1R inv ag inconclusive
COc1ccc(C(OC(=O)c2ccco2)C(=O)NC(C)(C)C)cc1OC (stereo not drawn)	none
COC(=O)c1c(C)oc2ccc(N(C(=O)Oc3ccccc3)S(=O)(=O)c3ccc(C(C)(C)C)cc3)cc12	none (no result: DRD3 antagonist, GLP-1R agonist)
Cn1cc(CN2CCCC(C(=O)Nc3cccc(-n4cccn4)c3)C2)cn1 (stereo not drawn)	none
CCc1ccc2ncc(S(=O)(=O)c3ccc(Cl)cc3)c(N3CCN(CC)CC3)c2c1	none (no result: DRD3 antagonist, GLP-1R agonist)
Cc1cccc(C)c1NC(=O)C1c2ccccc2OCC(=O)N1C1CC1 (stereo not drawn)	none
Cc1cc(C)c(Cc2c(C)nc3c(C(=O)NCc4ccco4)cnn3c2C)c(C)c1	ClpP mod 20µM, GLP-1R inv ag inconclusive
COc1ccc(Cl)cc1S(=O)(=O)N1CCN(C(=O)c2cc(-c3ccc(Br)cc3)n[nH]2)CC1	GLP-1R inv ag 10µM (no result: DRD3 antagonist, GLP-1R agonist)
Cc1ccc(NC(=O)c2c(C)oc3nc(C)nc(N4CCCC4)c23)c(C)c1	none (no result: DRD3 antagonist, GLP-1R agonist)
O=c1c2c3c(sc2nnn1Cc1ccc(Br)cc1)CCCC3	none (no result: DRD3 antagonist, GLP-1R agonist)
CCOC(=O)CNC(=S)N(Cc1cccs1)C1CCCCC1	GLP-1R inv ag inconclusive
O=c1[nH]c(C(F)(F)F)nc2ccccc12	DRD3 antagonist -60
O=C(Cn1nc(C(F)(F)F)c2c1CCCC2)NC1CCCC1	DRD3 antagonist -55
CCCCNC(=O)CN1C(=O)c2cccnc2Sc2ccccc21	none (no result: DRD3 antagonist, GLP-1R agonist)
OCCC1CN(CCCc2ccccc2)CCN1Cc1ccc(F)cc1 (stereo not drawn)	DRD3 antagonist -56, ClpP mod 32µM, GLP-1R inv ag inconclusive
O=C(NCCN1CCC(n2c(=O)[nH]c3ccccc32)CC1)c1cccc(F)c1	DRD3 antagonist -105
O=C(NCc1cccs1)c1ccc(Cn2c(SCc3cccc(F)c3)nc3cccnc32)cc1	GLP-1R inv ag inconclusive (no result: DRD3 antagonist, GLP-1R agonist)
CC1CCN(CCc2nc3cc(NS(=O)(=O)c4ccc(F)cc4)ccc3n2C)CC1	DRD3 antagonist -70
O=C(Nc1cccc(-c2csc(Nc3ccccc3)n2)c1)c1ccccc1	GLP-1R inv ag 8.9µM
FC(F)(F)c1cnc(NNC(=S)Nc2ccccc2)c(Cl)c1	DRD3 antagonist -92, GLP-1R inv ag inconclusive
c1ccc(C(Cc2nc(-c3ccccn3)no2)c2ccccc2)cc1	DRD3 antagonist inconclusive, GLP-1R inv ag 10µM
CN(c1ncc(C(F)(F)F)cc1Cl)N1C(=O)c2cccc(N)c2C1=O	GLP-1R inv ag 3.16µM (no result: ClpP mod)
COC(=O)[C@H](C(C)C)N(Cc1ccccc1)S(=O)(=O)CCN1CCN(c2ccccc2)CC1	DRD3 antagonist inconclusive, GLP-1R inv ag inconclusive
COc1cccc(C(=O)O/N=C(\N)c2ccccn2)c1OC	GLP-1R inv ag 7.9µM
CC(C)CCNC(=S)NC1CCCC1	none
O=S(=O)(c1ccc(Cl)cc1)N1CCN(c2nc(-c3cccs3)nc3ccccc23)CC1	ClpP mod 20µM!
O=C(COC(=O)C1CC(=O)N(C2CCCCC2)C1)c1ccc(F)cc1 (stereo not drawn)	DRD3 antagonist -58
Cc1ccc2nc(-c3ccc(NC(=O)COC(=O)c4cncc(Br)c4)cc3)sc2c1	none (no result: ClpP mod)
C=CCn1c(-c2csc(-c3ccccc3)n2)n[nH]c1=S	GLP1R cytotox 11µM, GLP-1R inv ag inconclusive
O=C(NCc1ccccc1Cl)[C@H]1CCCN1C(=O)[C@H]1CCCN1C(=O)c1ccc(Cl)cc1	none
Cc1ccc(C2NC(=O)c3c(sc4c3CCN(C)C4)N2)s1 (stereo not drawn)	DRD3 antagonist -55, ClpP mod 25µM
CSc1ccc(CCNC(=O)CN2C(=O)COc3ccc(S(=O)(=O)N4CCCC4)cc32)cc1	none (no result: DRD3 antagonist)
CN1CCc2c(sc3c2C(=O)NC(c2ccccc2)N3)C1 (stereo not drawn)	none
O=C(Nc1c(C(=O)N2CCN(c3ccccc3F)CC2)oc2ccccc12)c1ccc(Br)o1	GLP-1R inv ag inconclusive (no result: DRD3 antagonist, GLP-1R agonist)
O=C(CN1CCN(c2ccc(F)cc2)CC1)Nc1ccc2c(c1)OCCO2	none (no result: ClpP mod)
O=C(NNc1ncc(C(F)(F)F)cc1Cl)c1c(Cl)cccc1Cl	DRD3 antagonist -70.2, GLP1R cytotox inconclusive, GLP-1R inv ag inconclusive
O=C(Nc1ccc(-c2nc3ncccc3o2)cc1)c1ccco1	ClpP mod 28µM
CCn1c(C)cc(C(=O)CN2C(=O)c3ccccc3S2(=O)=O)c1C	GLP-1R inv ag inconclusive
O=c1oc2c3c4c(cc2c(C(F)(F)F)c1CCN1CCOCC1)CCCN4CCC3	none
O=S(=O)(Nc1ccc2ccccc2c1)c1ccccc1	ClpP mod 14µM
O=C(Nc1ccc(F)cc1)C(c1ccncc1)N1CCN(CC(=O)N2CCCC2)CC1 (stereo not drawn)	none (no result: GLP-1R agonist)
CCOC(=O)c1ccc(N2C(=O)c3[nH]nc(-c4ccc(C)cc4)c3C2c2ccc(O)cc2)cc1 (stereo not drawn)	GLP1R cytotox inconclusive, GLP-1R inv ag inconclusive (no result: DRD3 antagonist)
O=S(=O)(c1ccccc1)c1nc(-c2ccccc2Cl)oc1NCCCN1CCOCC1	DRD3 antagonist -71, GLP-1R inv ag inconclusive
Cc1ccc(-c2nnc(-c3ccc(NC(=O)c4ccco4)cc3)o2)cc1	ClpP mod 32µM
CCOC(=O)N1CCC(Nc2c(Nc3cccc(CC)c3)c(=O)c2=O)CC1	DRD3 antagonist -61.5
COc1ccc(-c2nn(C)c3sc(C(=O)N4CCN(c5cc(Cl)ccc5C)CC4)cc23)cc1OC	none (no result: DRD3 antagonist, GLP-1R agonist)
c1ccc(Nc2nc(-c3ccccn3)cs2)cc1	GLP1R cytotox 3.2µM, GLP-1R inv ag 5.6µM
Cc1ccc(NC(=O)c2ccc(Cl)c(S(=O)(=O)N3CCCCCC3)c2)nc1	GLP-1R inv ag 7.08µM (no result: ClpP mod)

Screening data: PubChem BioAssay, National Center for Advancing Translational Sciences (NCATS)
